Source: PubChem (Broad Institute)
NOMO-1 viab – STK33 inhibitor candidate reducing NOMO-1 cell viability; NOMO-1 AML viability, CellTiter-Glo luminescence, 72 h; hit rate 7.5% among 37,000; inhibition, % (concentration not given with the values); in the data active means inhibition above about 80%; inconclusive means no clear call, values can overlap the other calls
STK33 inh – inhibitors of human STK33 kinase; Q9BYT3; ADP-Glo luminescence, MBP substrate; inhibition, % at 12.5 µM; hit rate 0.44% among 27,000; AID 2322; in the data active means inhibition above about 20%; inconclusive means no clear call, values can overlap the other calls
Target sequence (Q9BYT3 whole entry, looked up): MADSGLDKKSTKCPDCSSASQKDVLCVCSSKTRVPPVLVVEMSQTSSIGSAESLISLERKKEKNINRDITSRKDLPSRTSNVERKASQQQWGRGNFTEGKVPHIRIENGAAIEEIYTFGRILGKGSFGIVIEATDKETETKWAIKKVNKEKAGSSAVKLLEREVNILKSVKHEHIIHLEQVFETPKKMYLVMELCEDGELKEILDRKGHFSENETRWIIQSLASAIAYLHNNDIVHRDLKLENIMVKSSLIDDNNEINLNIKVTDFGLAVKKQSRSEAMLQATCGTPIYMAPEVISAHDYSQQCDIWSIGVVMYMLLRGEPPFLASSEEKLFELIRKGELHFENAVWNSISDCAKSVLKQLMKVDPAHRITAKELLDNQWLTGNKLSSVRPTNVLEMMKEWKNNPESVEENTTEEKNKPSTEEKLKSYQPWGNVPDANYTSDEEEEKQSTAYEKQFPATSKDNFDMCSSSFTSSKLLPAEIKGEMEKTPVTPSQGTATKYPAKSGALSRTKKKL
PD-1 reversal – activators reversing PD-1 mediated T-cell inhibition. primary human CD4 T cells, PD-L1 beads, CellTiter-Glo 96 h. activation, % (test concentration not listed). 29,000 tested, under 10 active. AID 2316; call rule not given here
Large screens that a line does not name were inactive; ! = not confirmed by another sample. Many of the other results were omitted from the sample, so hits are more common in it than they were.

C[C@H]1CN([C@@H](C)CO)C(=O)Cc2cc(NC(=O)Nc3ccccc3)ccc2O[C@H]1CN(C)CC1CCCCC1	NOMO-1 viab 90
COC(=O)c1c(NC(=S)NCc2ccccn2)sc2c1CCC2	none (no result: NOMO-1 viab, PD-1 reversal)
O=C(Nc1ccccc1[N+](=O)[O-])c1cc(S(=O)(=O)Nc2ccccc2)c(Cl)cc1Cl	none
C[C@@H]1CN([C@H](C)CO)C(=O)Cc2cc(NC(=O)Cc3cn(C)c4ccccc34)ccc2O[C@@H]1CN(C)Cc1ccc(-c2ccccc2)cc1	NOMO-1 viab 110
C=C1C(=O)O[C@H]2C1CC[C@@](C)(O)[C@@H]1C[C@H](O)C(=C)[C@@H]12 (stereo partly specified)	none (no result: NOMO-1 viab, PD-1 reversal)
COc1cc(OC)cc(OCC(O)Cn2cnc3ccccc32)c1 (stereo unspecified)	none
CS(=O)(=O)N(CC(=O)Nc1ccccc1C(F)(F)F)c1ccc(Cl)c(C(F)(F)F)c1	none
Cc1ccc(N(CC(=O)Nc2cc(Cl)ccc2Cl)S(C)(=O)=O)cc1C	none
Cc1ccc(NC(=O)CSc2nc(-c3cccs3)cc(C(F)(F)F)n2)c([N+](=O)[O-])c1	NOMO-1 viab 107
C[C@H](CO)N1C[C@H](C)[C@H](CN(C)Cc2ccc3c(c2)OCO3)Oc2ccc(NC(=O)CCC(F)(F)F)cc2C1=O	NOMO-1 viab 92.0 (no result: STK33 inh)
C[C@H]1CN([C@@H](C)CO)C(=O)c2cc(NC(=O)Nc3ccc(F)cc3)ccc2O[C@H]1CN(C)Cc1ccc(Cl)c(Cl)c1	NOMO-1 viab 99
COc1cc(Cl)c(C)cc1NC(=O)C1CCC(=O)N1S(=O)(=O)c1ccc(C)cc1 (stereo unspecified)	none
COc1ccc(CN2C(=O)C(O)(CC(=O)c3c(C)coc3C)c3ccccc32)cc1OC (stereo unspecified)	none (no result: PD-1 reversal)
C[C@@H]1CN([C@H](C)CO)C(=O)c2cc(NC(=O)CCC(F)(F)F)ccc2O[C@H]1CN(C)Cc1ccc(C(=O)Nc2ccccc2N)cc1	none (no result: STK33 inh)
COc1ccc(NC(=O)CSc2ncnc3sc(-c4ccccc4)cc23)cc1Cl	none
N#CC1=C(N)Nc2c(c(=O)oc3ccccc23)C1c1ccc(Br)cc1 (stereo unspecified)	none (no result: STK33 inh)
Cc1cc2nc(-c3ccc(NC(=O)COc4ccc([N+](=O)[O-])cc4)cc3)oc2cc1C	none (no result: PD-1 reversal)
CCN(CC(=O)Nc1ccccc1C(F)(F)F)S(=O)(=O)c1ccc(C)cc1	none (no result: PD-1 reversal)
CC(C)NC(=O)Nc1cccc2c1O[C@H](CN(C)C(=O)Nc1ccc(C(F)(F)F)cc1)[C@H](C)CN([C@@H](C)CO)C2=O	none (no result: STK33 inh)
CCOC(=O)c1c(NC(=O)C(C)Oc2ccccc2)sc(C)c1C (stereo unspecified)	none
CC1CCC/C=C2\C(=O)C=CC3OC(/C=C/C=C/C=C/C(=O)O)=C(C(=O)O1)C23 (stereo unspecified)	NOMO-1 viab 122
COc1ccc(OC)c(S(=O)(=O)Nc2ccc(NC(C)=O)cc2)c1	none (no result: PD-1 reversal)
Cc1ccc(S(=O)(=O)Nc2ccc3c(c2)C(=O)N([C@H](C)CO)C[C@H](C)[C@@H](CN(C)Cc2ccc(-c4ccccc4)cc2)O3)cc1	none (no result: STK33 inh)
Cc1coc(C)c1C(=O)CC1(O)C(=O)N(Cc2ccccc2)c2ccccc21 (stereo unspecified)	none
Cc1ccc([N+](=O)[O-])cc1N(CC(=O)Nc1cccc(F)c1)S(C)(=O)=O	none (no result: PD-1 reversal)
Cc1c(O)cc(O)c2c1OC(c1ccccc1)CC2=O (stereo unspecified)	none
Cc1ccc2ccc(C(Nc3ccccn3)c3cccc([N+](=O)[O-])c3)c(O)c2n1 (stereo unspecified)	NOMO-1 viab 112
Cc1cc(O)c(C)c2c1Oc1c(C)c(O)cc(C)c1C(=O)O2	STK33 inh 23.1
COc1cccc(C(=O)NC(NCC2CCCO2)(C(F)(F)F)C(F)(F)F)c1 (stereo unspecified)	none (no result: STK33 inh)
CCNc1nc(SCC(N)=O)nc(N2CCOCC2)n1	none (no result: PD-1 reversal)
CCOC(=O)c1c(CN(CC)CC)oc2ccc(OC)cc12	none (no result: STK33 inh)
CCc1ccc(NS(=O)(=O)c2ccc(OC)cc2)cc1	NOMO-1 viab 113 (no result: STK33 inh)
CCCc1ccc(-c2cc(C(=O)NCc3cccnc3)c3ccccc3n2)cc1	none (no result: PD-1 reversal)
O=c1nc(Nc2ccc(OC(F)(F)F)cc2)oc2ccccc12	none (no result: STK33 inh)
C[C@@H]1CN([C@@H](C)CO)C(=O)c2cc(NC(=O)Nc3ccc4c(c3)OCO4)ccc2O[C@@H]1CN(C)C(=O)Nc1ccc(C(F)(F)F)cc1	NOMO-1 viab 93
C[C@H](CO)N1C[C@H](C)[C@H](CN(C)Cc2ccc(-c3ccccc3)cc2)Oc2ccc(NS(=O)(=O)c3ccc(F)cc3)cc2CC1=O	NOMO-1 viab 95
COc1cccc(C(=O)NC(c2ccc(C)cc2)c2cc(Cl)c3cccnc3c2O)c1 (stereo unspecified)	NOMO-1 viab 121
Cc1c(NC(=O)CSc2nc3cc(C(=O)N4CCCC4)ccc3s2)c(=O)n(-c2ccccc2)n1C	none
Cn1c(=O)c2c(nc(SCc3nn[nH]n3)n2Cc2ccccc2)n(C)c1=O	none
COc1ccc2c(c1)c(=O)oc1cc(OC(C)C)ccc12	none (no result: STK33 inh)
O=c1c(Cc2ccc(Br)cc2)csc2ccccc12	none (no result: STK33 inh)
NC(=O)CN1C(=O)C(O)(CC(=O)c2ccc(Cl)s2)c2ccccc21 (stereo unspecified)	none (no result: PD-1 reversal)
N#C/C(=C\c1ccc(Cl)c(Cl)c1)c1ccc(NC(N)=O)cc1	none (no result: STK33 inh)
CNC(=O)c1cc(C#N)c(SC)s1	none (no result: STK33 inh)
CS(=O)(=O)N(CC(=O)Nc1ccc(F)c(F)c1)c1ccccc1Br	none
COc1ccc(OC)c(NC(=O)Cn2cnc3sc(C)c(-c4ccccc4)c3c2=O)c1	none
c1ccc(-n2c(SCc3nc4ccccc4[nH]3)nnc2-c2cnccn2)cc1	none
O=C(CSc1ccc(F)cc1Cl)C12CC3CC(CC(C3)C1)C2	none (no result: STK33 inh)
C[C@H]1CN([C@@H](C)CO)C(=O)c2cc(NC(=O)Cc3ccccc3)ccc2O[C@@H]1CN(C)Cc1ccc2c(c1)OCO2	none
CC/C(=C(\c1ccccc1)c1ccc(OCCN(C)C)cc1)c1ccccc1	NOMO-1 viab 96!
Cc1ccc(-c2nc3cc(NC(=O)COc4ccccc4Cl)ccc3o2)c(C)c1	none (no result: PD-1 reversal)
CC(C)=CCc1c(O)cc(O)c2c(=O)cc(-c3ccc(O)cc3)oc12	NOMO-1 viab 93.9, STK33 inh inconclusive
N#CCCCN1C(=O)C(O)(CC(=O)c2ccc3c(c2)OCCO3)c2ccccc21 (stereo unspecified)	none
CSc1nc(C)cc(OCC(=O)Nc2ccc(Cl)cc2)n1	none
C=C(CC[C@@H](C)[C@H]1CCC2(C)C3=C(C[C@H](O)[C@]12C)[C@@]1(C)CC[C@@H](OC(=O)CC(=O)O)C(C)(C)C1CC3)[C@@H](C)C(=O)O (stereo partly specified)	none (no result: NOMO-1 viab, PD-1 reversal)
C[C@H]1CN([C@@H](C)CO)C(=O)c2cccc(NC(=O)Nc3ccccc3)c2O[C@H]1CN(C)Cc1ccc(C(=O)O)cc1	none (no result: STK33 inh)
O=C(CN1C(=O)c2ccccc2S1(=O)=O)Nc1ccccc1C(=O)N1CCOCC1	none (no result: PD-1 reversal)
C[C@@H]1CN([C@H](C)CO)C(=O)c2cccc(NC(=O)Nc3ccc(C(F)(F)F)cc3)c2O[C@H]1CN(C)C(=O)Nc1ccc2c(c1)OCO2	NOMO-1 viab 115.6 (no result: STK33 inh)
COc1ccc(CN2C(=O)C(O)(CC(=O)c3ccc4c(c3)CCCC4)c3ccccc32)cc1OC (stereo unspecified)	none
